# Bioassay records deposited in PubChem BioAssay by The Scripps Research Institute Molecular Screening Center.
# Hits are enriched below; roughly 1.1% of the tested compounds scored in any of these assays.
# SRC2 inh – human SRC2 (NCOA2) inhibition | Q15596 | HEK293 GAL4-SRC2 luciferase reporter, luminescence | inhibition, % at 9 µM | hit rate 0.17% among 370,000;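 active = inhibition above the mean inhibition of all tested compounds plus 3 SD, set per campaign, cut at about 52% in these data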;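 note: 0% = DMSO treated cells and 100% = cells given Gossypol at 36 µM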
# SRC3 inh – human NCOA3 inhibition; Q9Y6Q9; HEK293 GAL4-SRC3 luciferase reporter, luminescence; inhibition, % at 3.6 µM; hit rate 0.17% among 360,000; AID 588352;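 active = inhibition above a per-campaign cutoff, the mean of all compounds plus 3 SD, cut at about 60% in these data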;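 note: 0% = DMSO-treated cells and 100% = gossypol-treated cells at 36 µM; higher means less SRC3-driven luciferase light from the GAL4 reporter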
# SRC1 inh – human NCOA1 inhibition. HEK293 GAL4-SRC1 luciferase reporter, luminescence. inhibition, % at 3.6 µM. hit rate 0.12% among 360,000. AID 588354;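 active = inhibition above the campaign mean plus 3 SD, with each screening campaign given its own cutoff, cut at about 60% in these data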;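 note: 0% = DMSO treated cells and 100% = gossypol at 36 µM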
# GalR3 antag – human GalR3 antagonism. O60755. hit rate 0.44% among 360,000. HEK293 GalR3-CNG cAMP membrane potential fluorescence; galR3 body fused to GalR1 C-terminus. inhibition, % at 3 µM;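 active = inhibition above the screen-wide average plus 3 SD, cut at about 13% in these data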;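 note: forskolin and galanin both at EC90 stimulate the cells; cAMP rise reported by CNG channel membrane potential dye signal; 0% = forskolin plus galanin with DMSO and 100% = forskolin alone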
# Target sequence (O60755 1-299 limits assumed): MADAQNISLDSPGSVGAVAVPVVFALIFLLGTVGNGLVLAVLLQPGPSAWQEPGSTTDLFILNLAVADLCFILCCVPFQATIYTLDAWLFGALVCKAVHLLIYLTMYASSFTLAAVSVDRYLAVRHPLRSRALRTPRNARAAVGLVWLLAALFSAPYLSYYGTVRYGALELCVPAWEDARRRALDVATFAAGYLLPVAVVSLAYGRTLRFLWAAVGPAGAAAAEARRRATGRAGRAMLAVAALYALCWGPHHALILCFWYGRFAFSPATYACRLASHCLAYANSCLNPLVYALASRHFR
# NR2F2 inh – NR2F2 (human) inhibition, primary screen | P24468 | HEK293T NGFI-A luciferase reporter, luminescence | inhibition, % at 8.6 µM | hit rate 0.7% among 370,000;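 active = inhibition above a per-plate cutoff, mean inhibition of test wells between control levels plus 3 SD, cut at about 38% in these data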;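 note: cells cotransfected with COUP-TFII expression vector driving the NGFI-A reporter; 0% = median of COUP-TF2 test wells and 100% = reporter-only cells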
# LRH-1 inv ag – NR5A2 inverse agonism in reporter assay. HEK293T StAR-luciferase reporter, LRH-1 transfected, 24 h. AID 602396. hit rate 0.13% among 360,000. inhibition, % at 3.6 µM. O00482;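 active = inhibition above the mean inhibition of all tested compounds plus 3 SD, cut at about 73% in these data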;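 note: 0% = DMSO wells and 100% = reporter-only cells lacking LRH-1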
# VP16 Luc counter – inhibits VP16 reporter, flagging COUP-TFII antagonist hits; AID 687007; hit rate 25% among 2,500; HEK293 Gal4-VP16 luciferase reporter, luminescence; shares compounds with NR2F2 inh; inhibition, % at 8.5 µM; in the data active = inhibition above about 13%
# COUP-TFII conf – COUP-TFII (NR2F2) inhibition, confirmation assay | shares compounds with NR2F2 inh | HEK293 NGFI-A luciferase reporter, luminescence | inhibition, % at 8.5 µM | hit rate 45% among 2,500 | AID 687008;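 active = mean inhibition over three repeats above a set limit taken from the earlier primary screen, cut at about 38% in these data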;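 note: 100% = cells given the luciferase reporter alone without the COUP-TF2 vector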
# Active calls of the source: *; · = no result given.
SMILES,SRC2 inh,SRC3 inh,SRC1 inh,GalR3 antag,NR2F2 inh,LRH-1 inv ag,VP16 Luc counter,COUP-TFII conf
C[C@H]1/C=C/CC(=O)N[C@@H](c2ccccc2)[C@@H](C)/C=C/CC(=O)N[C@H]1c1ccccc1,-5,·,·,·,-6,·,·,·
COc1ccccc1C(=O)Nc1nc2ccccc2s1,86*,74*,71*,-11,91*,66,78*,97*
N/C(=N\OC(=O)c1ccc(Cl)cc1Cl)c1ccccn1,46,15,-33,-2,37,-29,·,·
CCCCCCCCCCCCCCCC[n+]1cccc2ccccc21,-13,62*,27,-3,54*,33,15*,63*
Cc1ccc2[nH]c3c(N4CCc5ccccc5C4)ncnc3c2c1,-8,-6,-12,-6,60*,-23,-39,50*
COc1ccc(NC(=O)c2ccc(Cl)c(S(=O)(=O)N3CC(C)OC(C)C3)c2)cn1 (stereo not drawn),22,28,22,-8,8,2,·,·
CN(C)C(CNC(=O)c1cc(S(=O)(=O)N(C)c2ccccc2)ccc1Cl)c1cccs1 (stereo not drawn),7,10,12,-4,41*,-22,9,15
COc1ccc(CC(=O)Nc2ccc3c(c2)CCC3)cc1OC,-5,27,25,-7,50*,23,-4,12
CCc1ccccc1NC(=O)c1cnc2scc(C)n2c1=O,-6,-2,-12,2,-1,5,·,·
Cc1nc2cc(NC(=O)c3ccc(S(=O)(=O)N(C)c4ccccc4)cc3)ccc2o1,16,2,-19,10,49*,-7,-85,26
Cc1nc2ccccn2c1P(=O)(c1ccccc1)c1ccccc1,·,·,·,·,14,·,·,·
Cc1sc(-c2ccccn2)nc1OC(=O)c1ccc(F)cc1F,8,33,4,-10,38*,10,-16,30
C=CCN(CC#Cc1ccccc1)Cc1ccc(OC)cc1OC,-22,·,·,·,2,·,·,·
COc1ccc(OC)c(S(=O)(=O)N2CCCC(C(=O)Nc3c(C)n(C)n(-c4ccccc4)c3=O)C2)c1 (stereo not drawn),-10,·,·,·,-3,·,·,·
CC1Cc2cc(S(=O)(=O)N3CCN(c4ccc(Cl)cc4)CC3)ccc2N1C(=O)C1CC1 (stereo not drawn),5,1,22,-2,-8,2,·,·
CN=C1S/C(=C\c2cc(C)n(-c3ccccc3F)c2C)C(=O)N1C,-1,48,30,-1,50*,16,-68,30
COC(=O)C1=C(C)N(Cc2ccccc2C(F)(F)F)C(=NCc2ccc(C(F)(F)F)cc2)NC1c1ccc(C(F)(F)F)cc1 (stereo not drawn),2,·,·,-7,-2,·,·,·
CCCCC(Nc1ncnc2ccccc12)C(=O)O (stereo not drawn),-8,14,7,1,-3,-3,·,·
CC(C)(C)OC(=O)NCCCCCNC(=O)c1nc[nH]c1C(=O)NCCCCCNC(=O)OC(C)(C)C,34,52,32,-6,55*,34,2,33
C=CCn1c(-c2ccc(S(=O)(=O)N3CCOCC3)cc2)csc1=Nc1ccccc1,14,-9,12,-3,-7,-9,·,·
CCN(C(=O)C1CCN(c2nc(-c3ccc(OC)cc3)no2)CC1)c1ccc(OC)cc1,30,26,6,·,52*,39,-1,30
O=C(Nc1cccc(S(=O)(=O)N2CCCCC2)c1)C1CCN(C(=O)c2ccc(Cl)cc2)CC1,-1,-4,-2,-6,15,17,·,·
CCOCCCNc1ncnc2c1[nH]c1ccccc12,14,1,-2,0,36,6,·,·
Cc1ccc(-n2nc3c(=O)n(C(C)C(=O)NCc4ccccc4Cl)nc(C)c3c2C)cc1 (stereo not drawn),12,-4,-11,-4,47*,27,5,39*
CCOc1ccc(-c2cc(CCCC(=O)Nc3cccc(OC)c3)no2)cc1,55*,0,5,·,42*,43,2,16
SMILES,SRC2 inh,SRC3 inh,SRC1 inh,GalR3 antag,NR2F2 inh,LRH-1 inv ag,VP16 Luc counter,COUP-TFII conf
O=C(CN1C(=O)c2ccccc2S1(=O)=O)c1ccc(Cl)cc1Cl,87*,62*,55,2,91*,59,70*,90*
Cc1cc(NC(=O)CSCC(=O)Nc2ccccc2Oc2ccccc2)no1,-19,-27,-42,-3,13,4,·,·
COC(=O)[C@]12C[C@H](CC(=O)NCCCN3CCCC3=O)C(=O)N(CCC3=CCCCC3)C1=C[C@H](C(C)C)O[C@@H]2C1CC1,-12,·,·,·,-4,·,·,·
Cn1c(CN2CCCCC2)nc2cc(NC(=O)c3ccccc3)ccc21,-25,-31,-43,-6,-14,-35,·,·
O=C(O)CCCc1nc(-c2ccc(Cl)cc2)no1,40,13,3,-3,44*,12,32*,14
O=C(COc1ccc(C(=O)c2ccc(F)cc2)cc1)Nc1cccc(S(=O)(=O)N2CCOCC2)c1,13,-5,9,-6,48*,-1,-8,33
O=C(COC(=O)Cc1c(F)cccc1Cl)NC(=O)c1ccccc1,-2,-15,-8,-2,9,12,·,·
CN(C)S(=O)(=O)c1ccc(C(=O)NC2CCCc3ccccc32)cc1 (stereo not drawn),-7,14,-5,1,63*,8,-3,-2
O=C(CCCN1C(=O)/C(=C/c2ccccc2Cl)SC1=S)N1CCCC1,33,-9,-15,0,25,0,·,·
c1nc(NCc2ccc3c(c2)OCO3)c2cc(-c3ccoc3)ccc2n1,27,60,51,6,39*,17,-19,10
Nc1cc(S(=O)(=O)c2ccc(N3CCCCC3)c(N)c2)ccc1N1CCCCC1,1,2,0,-9,43*,1,5,22
O=C(NCc1ccccc1)C(c1ccc(C(F)(F)F)cc1)N1CCN(CCN2CCOCC2)CC1 (stereo not drawn),-9,·,·,-3,-5,23,·,·
COc1cccc(CCN2CCC(CNS(=O)(=O)c3cc(-c4cc(C)no4)ccc3C)CC2)c1,24,27,-12,8,41*,9,0,26
O=C1CCCCC1C(O)(C(=O)c1ccccc1)c1ccccc1 (stereo not drawn),-24,-2,-1,1,7,6,·,·
CN(CCCC(=O)Nc1ccncc1)S(=O)(=O)c1ccc(Cl)cc1,8,9,13,-7,52*,1,4,30
CCOC(=O)[C@@]12CCCC3=C1N(CCC3)C(=O)[C@H]2CC(=O)NCC12CC3CC(CC(C3)C1)C2,-6,·,·,·,3,·,·,·
